Laboratory results as given in PubChem BioAssay (EPA / NIEHS).
The source made the active and inactive calls. Rule for the calls: active = hit-call score of the fitted dose curve at least 0.9, where 1 is the maximum; inactive = score below 0.9.

Assay: APR_HepG2_StressKinase_24hr: Apredica 24-hour HepG2 Assay for Stress Kinase (AID 2282922)
Conditions: HepG2 stress kinase (phospho-c-Jun) imaging, actives raise or lower the signal
Procedure: APR_HepG2_24hr is a cell-based, multiplexed-readout assay that uses HepG2, a human liver cell line, with measurements taken at 24 hours after chemical dosing in a 384-well plate.APR_HepG2_StressKinase_24hr is one of 10 assay component(s) measured or calculated from the APR_HepG2_24hr assay. It is designed to make measurements of enzyme activity, a form of enzyme reporter, as detected with fluorescence intensity signals by HCS Fluorescent Imaging technology.Data from the assay component APR_HepG2_StressKinase_24hr was analyzed into 1 assay endpoint. This assay endpoint, APR_HepG2_StressKinase_24hr, was analyzed with bidirectional fitting relative to DMSO as the negative control and baseline of activity. Using a type of enzyme reporter, measures of protein for gain or loss-of-signal activity can be used to understand the signaling at the pathway-level as they relate to the gene . Furthermore, this assay endpoint can be referred to as a primary readout, because this assay has produced multiple assay endpoints where this one serves a signaling function. To generalize the intended target to other relatable targets, this assay endpoint is annotated to the cell cycle intended target family, where the subfamily is stress response.
Cells were treated with dimethyl sulfoxide (DMSO) as a solvent control at a final concentration of 0.5% v/v or with compounds in DMSO with a resulting final DMSO concentration of 0.5% v/v. Compound treatment was done at concentrations of 0.39, 0.78, 1.56, 3.12, 6.24, 12.5, 25, 50, 100, and 200 uM in duplicate on each plate. Cells were treated with compounds for 1, 24, or 72 hr. Carbonyl […] m-chloro-phenylhydrazone (CCCP) and taxol were used as positive controls for mitochondrial function and cytoskeletal stability, respectively; DMSO served as the negative control for this experiment. Cells were fixed by the direct addition of 50 uL formaldehyde in Hank's Balanced Salt Solution (HBSS) to a final concentration of 3.7%. After incubation in the fixation medium for 30 min at room temperature (293-298 K), cells were rinsed twice with HBSS and treated with cell permeabilization buffer (16 uL of 0.5% Triton X-100) for 10 min at room temperature (293-298 K) before labeling. For mitochondrial membrane potential and mitochondrial measurements, pre-fixed cells were incubated with 50 uL of MitoTracker Red CMXRos (Invitrogen) at a concentration of 250 nM for 30 min before fixation. In the remaining cases, post-fixed cells were labeled by incubation with a multiplexed mixture of primary antibodies in HBSS for 60 min at room temperature (293-298 K) to detect immunoreactivity of c-Jun (1:500), phospho-histone H3 (1:100), phospho-histone H2A.x (1:200), p53 (1:400), alpha-tubulin (1:200) and Hoechst 33342 (2 ug/mL). Cells were labeled for multiplexed imaging on two separate plates: a) Hoechst 33342, MitoTracker Red, phospho-histone H3, and alpha-tubulin, and b) Hoechst 33342, phospho-histone H2A.x, and c-Jun. A final rinse with HBSS (50 uL) was performed before analysis. The primary and secondary antibodies for the proteins were phospho-histone H3 (rabbit anti-phospho-histone H3 and FITC-donkey anti-rabbit IgG), phospho-histone H2A.x (mouse anti-phospho-histone H2A.x and FITC-donkey anti-mouse IgG), c-Jun (rabbit anti-phospho-c-Jun and Cy3-donkey anti-rabbit IgG), p53 (sheep anti-p53 and Cy5-donkey anti-sheep IgG), alpha-tubulin (mouse anti-alpha-tubulin and Cy5-donkey anti-mouse IgG). These antibodies are available as the CellCiphr HepG2 assay kit (Millipore).Digital images of each well were captured using a Cellomics ArrayScan VTI (Thermo Scientific Cellomics) (0.8 NA objective, 0.63x optical coupler, and XF-93 filter set) at 20x magnification. The images were acquired using the autofocus feature of the ArrayScan instrument, which entails the following steps. First, the camera focuses on channel 1 (Hoechst 33342), where nuclei are identified. Second, a Z offset of 1 um is used for capturing mitochondria (MitoTracker Red). […]

Row | Compound | outcome | AC50
1 | COc1cc(CCC(=O)CC(=O)CCc2ccc(O)c(OC)c2)ccc1O | inactive | –
2 | Oc1cccc(O)c1 | inactive | –
3 | OCCC(F)(F)C(F)(F)C(F)(F)C(F)(F)C(F)(F)C(F)(F)C(F)(F)C(F)(F)F | – | 29.2 µM (active)
4 | CC(C)(C)c1cccc(C(C)(C)C)c1O | inactive | –
5 | CC(C)(C)c1cc(C(C)(C)C)c(O)c(C(C)(C)C)c1 | inactive | –
6 | COC(=O)CCCCC(=O)OC | inactive | –
7 | CCc1nn(C2CCCCC2)c2cc(C3(C#N)CCC(C(=O)O)CC3)ccc12 (stereo not given) | inactive | –
8 | OC1CCC(C2CCCCC2)CC1 (stereo not given) | inactive | –
9 | C#C[C@]1(O)CC[C@H]2[C@@H]3CCC4=CC(=O)CC[C@@H]4[C@H]3CC[C@@]21C | inactive | –
10 | CC(C)(C)CC(C)(C)c1ccc(O)c(-n2nc3ccccc3n2)c1 | inactive | –
11 | CC(C)(C)c1ccc(O)c(C(C)(C)C)c1 | – | 48.3 µM (active)
12 | CCCCOCCO | inactive | –
13 | COCC(C)OCC(C)O (stereo not given) | inactive | –
14 | CC1=C(/C=C/C(C)=C/C=C/C(C)=C/C(=O)O)C(C)(C)CCC1 | inactive | –
15 | CCC(=C(c1ccc(O)cc1)c1ccc(OCCN(C)C)cc1)c1ccccc1 | inactive | –
16 | C=C(C)C(=O)OCCC(F)(F)C(F)(F)C(F)(F)C(F)(F)C(F)(F)C(F)(F)F | inactive | –
17 | CN1CCN(c2ccccc2/C=C2\SCCN(c3ccc(Cl)c(Cl)c3)C2=O)CC1 | inactive | –
18 | CN(C)C=O | inactive | –
19 | CCCCCCCCC(=O)O | inactive | –
20 | CCCCCCCC(=O)O | inactive | –

Row | Compound | outcome | AC50
21 | NC(=O)N(O)[C@@H]1C=C[C@H](Oc2cccc(Oc3ccc(F)cc3)c2)C1 | inactive | –
22 | NC(=O)N1C(=O)C(C(=O)c2cc(Cl)cs2)c2cc(F)c(Cl)cc21 (stereo not given) | inactive | –
23 | CCCCC(CC)COC(=O)CCCCC(=O)OCC(CC)CCCC (stereo not given) | inactive | –
24 | CCCCCCCCCCCCCCCS(=O)(=O)Oc1ccccc1 | inactive | –
25 | CCCCCCC(=O)O | inactive | –
26 | Nc1cccc2c(N)cccc12 | inactive | –
27 | COc1ccc([N+](=O)[O-])cc1N | inactive | –
28 | OCCC(F)(F)C(F)(F)C(F)(F)C(F)(F)C(F)(F)C(F)(F)F | inactive | –
29 | O=c1c(-c2ccc(O)cc2)coc2cc(O)ccc12 | inactive | –
30 | CCCOc1sc(C(=O)N2CCC(c3cc(CN)ccc3F)CC2)c(C)c1Br | inactive | –
31 | CCCCCCCCCCCCN1CCCC1=O | inactive | –
32 | O=C(/C=C/c1ccc(O)cc1)CC(=O)/C=C/c1ccc(O)cc1 | – | 100 µM (active)
33 | CC(C)CCCCCCOC(=O)CCCCC(=O)OCCCCCCC(C)C | inactive | –
34 | c1ccc2c(c1)ccc1ccccc12 | inactive | –
35 | CC(O)CO (stereo not given) | inactive | –
36 | CC[C@H](c1ccc(O)cc1)[C@@H](CC)c1ccc(O)cc1 | inactive | –
37 | Cc1cc(C)c(O)c(C)c1 | inactive | –
38 | ClC1=C(Cl)C(Cl)(Cl)C(Cl)=C1Cl | inactive | –
39 | O=C(O)c1ccccc1C(c1ccc(O)cc1)c1ccc(O)cc1 | inactive | –
40 | OC1CCCCC1 | inactive | –
